# KLK7 zymogen act: activators of human kallikrein-7 zymogen | P49862 | purified proKLK7, EDANS-DABCYL substrate fluorescence; 100% is mature enzyme control, 0% vehicle | activation, % at 7 µM | 370,000 compounds, 0.9% hits | AID 652039;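 active = activation above the mean of all tested compounds plus 3 SD, computed per campaign excluding outliers beyond control limits, cut at about 13% in these data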
# AHR activator: activates the human aryl hydrocarbon receptor; P35869; AHR-responsive luciferase reporter cells, luminescence; activation, % at 5 µM; 320,000 compounds, 2.5% hits; AID 2796; in the data active = activation above about 47%;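 note: 0% = vehicle wells and 100% = reference agonist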
# ADAM10 inh: inhibits human ADAM10 | O14672 | recombinant ADAM10, EDANS/DABCYL FRET peptide cleavage, 3 h | inhibition, % at 7 µM | 370,000 compounds, 0.62% hits;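 active = inhibition above a per-campaign cutoff equal to the mean of compounds falling between control-based bounds plus 3 SD, cut at about 20% in these data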;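 note: 0% = DMSO wells while the 100% control is not disclosed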
# rCAG binder: molecules binding r(CAG) RNA repeats | r(CAG) RNA repeat, TO-PRO-1 dye displacement fluorescence | inhibition, % at 3 µM | 370,000 compounds, 1.3% hits | AID 651821;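 active = inhibition above the plate cutoff, the mean of all test compounds on that plate plus 3 SD, cut at about 35% in these data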;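 note: 0% = DMSO alone and 100% = 100 µM mitoxantrone as full dye displacement; higher means more dye released from RNA so lower well fluorescence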
# ADAM17 inh: inhibitors of human ADAM17. recombinant ADAM17, EDANS/DABCYL FRET peptide cleavage. inhibition, % at 6.95 µM. 370,000 compounds, 0.83% hits;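 active = inhibition above the mean of compounds lying between control limits plus 3 SD, set per campaign, cut at about 8.5% in these data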;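 note: 0% = DMSO-only wells as the low control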
# Target sequence (P78536 215-824 limits assumed): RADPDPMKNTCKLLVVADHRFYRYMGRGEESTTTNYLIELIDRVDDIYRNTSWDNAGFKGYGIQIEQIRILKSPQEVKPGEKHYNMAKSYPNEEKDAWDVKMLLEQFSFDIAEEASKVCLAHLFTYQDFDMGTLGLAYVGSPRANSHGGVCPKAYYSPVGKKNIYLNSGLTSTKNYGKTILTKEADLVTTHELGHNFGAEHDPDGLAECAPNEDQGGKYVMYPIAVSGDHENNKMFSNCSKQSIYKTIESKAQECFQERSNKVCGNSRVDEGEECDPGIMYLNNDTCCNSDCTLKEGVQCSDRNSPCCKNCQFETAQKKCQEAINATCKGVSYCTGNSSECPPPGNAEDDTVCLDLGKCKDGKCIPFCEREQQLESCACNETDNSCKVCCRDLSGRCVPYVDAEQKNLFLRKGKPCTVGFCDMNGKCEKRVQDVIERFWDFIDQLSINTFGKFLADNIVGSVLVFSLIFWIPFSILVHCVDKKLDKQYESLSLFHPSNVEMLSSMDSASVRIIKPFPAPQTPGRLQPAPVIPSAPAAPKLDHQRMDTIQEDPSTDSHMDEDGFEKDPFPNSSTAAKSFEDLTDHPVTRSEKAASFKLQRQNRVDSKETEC
# GRIN3A LBD mod: modulators (binders) of human NR3A ligand-binding domain; 340,000 compounds, 2.5% hits; NR3A LBD differential scanning fluorimetry, Tm shift; 0% = protein alone, 100% = glycine-bound protein; Tm shift relative to glycine control, % at 25 µM;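 active = melting temperature shift of at least 10% of the positive control shift, at one fixed dose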
# ADAM10 ctr: inhibits human ADAM10 in ADAM17 exosite counter-screen; AID 743256; inhibition, % at 6.95 µM; recombinant ADAM10, EDANS/DABCYL FRET peptide cleavage, 3 h; 2,900 compounds, 47% hits; shares compounds with ADAM17 inh;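 active = mean inhibition over the triplicate runs exceeds the activity threshold set in the earlier primary screen, cut at about 20% in these data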;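 note: 0% = DMSO wells and 100% = marimastat wells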
# ADAM17 confirm: confirmation of inhibitors of human ADAM17. shares compounds with ADAM17 inh. recombinant ADAM17, EDANS/DABCYL QFRET peptide cleavage. inhibition, % at 6.95 µM. 2,900 compounds, 65% hits;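 active = mean inhibition across replicates above the hit cutoff set in the primary screen, cut at about 8.5% in these data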;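 note: 0% = DMSO wells and 100% = marimastat wells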
# An asterisk follows results filed as active; / = no result shown. Shown are actives, neighbours in structure and some others; about 7% of the full set was active somewhere.
SMILES,KLK7 zymogen act,AHR activator,ADAM10 inh,rCAG binder,ADAM17 inh,GRIN3A LBD mod,ADAM10 ctr,ADAM17 confirm
O=C1CC2(CCN1)CCN(Cc1ccccc1)CC2,0,/,-7,1,-2,-2,/,/
O=C(NC1CC1)c1cc2cc3ccccc3nc2s1,0,-8,-43,-2,-8,-11,/,/
COc1cccc(C(=O)Nc2ccc(Cl)c(C(F)(F)F)c2)c1,0,17,18,8,11*,5,8,4
CC(C)N(c1cc(=O)nc2ccccn12)C(C)C,-1,/,-3,4,-3,/,/,/
CC1(C)Cc2c(c(=S)nc(-c3ccccc3)n2CCN2CCOCC2)CO1,-1,-4,2,-2,8.7*,4,3,6
Cc1cccc(NC(=O)c2nc[nH]c2C(=O)N[C@@H](Cc2ccccc2)C(=O)OC(C)(C)C)c1,-5,35,1,11,-4,-1,/,/
O=C(COC(=O)/C=C/c1ccc(OC(F)F)cc1)Nc1ccc(S(=O)(=O)N2CCCC2)cc1,1,1,18,10,9.8*,3,18,13*
c1ccc(CNc2cccnc2)cc1,0,/,-21,3,-4,/,/,/
O=[N+]([O-])CC(c1ccccc1)P(=O)(c1ccccc1)c1ccccc1 (centres undefined),0,3,1,4,16*,2,-3,32*
N#Cc1ccccc1CSc1ccccn1,1,0,12,2,9.1*,0,-8,0
Nc1nonc1-n1nnc(C(=O)N/N=C/c2ccccc2F)c1-c1cccs1,1,12,6,2,0,-7,/,/
Nc1c(-c2ccc(F)cc2)nc2ncccn12,8,/,-20,0,-7,/,/,/
CC1(c2cc(F)ccc2F)NC(=O)N(CC(=O)Nc2cccc(S(=O)(=O)N3CCCC3)c2)C1=O (centres undefined),1,0,2,5,2,0,/,/
O=C1OC(Cc2ccccc2)(c2ccccc2)c2ccccc21 (centres undefined),1,/,18,2,11*,/,8,2
Cc1ccc(S(=O)(=O)NCCC(=O)Nc2ccc(Cl)c(Cl)c2)cc1,0,7,18,3,9.2*,10*,25*,15*
Cc1cccc(OCCC(=O)Nc2ccc(C)c(S(=O)(=O)N3CCCCC3)c2)c1,1,0,26*,1,14*,-2,36*,18*
Cc1ccc2[nH]c3c(NCCN4CCOCC4)ncnc3c2c1,0,/,-50,0,-19,2,/,/
CCOC(=O)c1ccc2c(c1)nc(-c1ccccn1)n2CC,0,17,3,-2,-3,0,/,/
COc1ccc(CC(=O)N2CCC(Nc3nc4ccccc4n3Cc3ccc(F)cc3)CC2)cc1,1,-1,13,-1,11*,-1,21*,12*
COc1ccc(OC)c(N(CC(=O)Nc2ccc3c(c2)OCO3)S(=O)(=O)c2ccccc2)c1,1,32,11,6,0,1,/,/
O=C(Nc1ccn(Cc2ccccc2F)n1)c1ccc(COc2ccccc2Cl)cc1,1,-13,19,8,13*,-4,31*,18*
O=C(CNC(=O)c1ccccc1F)N/N=C/c1cc(Br)ccc1OCc1ccccc1,0,10,19,16,8.8*,2,32*,15*
Cc1cccc(OCc2nnc(SCC(=O)Nc3cccc(C(=O)N4CCOCC4)c3)n2C)c1C,1,-1,8,-1,10*,-6,-9,-3
COc1cc(NC(=O)c2ccccc2)c(OC)cc1NC(=O)CSc1[nH]c(=O)cc(C)c1C#N,0,13,3,8,1,2,/,/

# Bioassay records deposited in PubChem BioAssay by several laboratories.
